Reference: PubChem BioAssay AID1159580 (chemical genetic matrix, 2015)
About 2,000 (36%) of roughly 5,500 compounds were called active. Roughly 18% stayed inconclusive and do not appear here. Rule as the data show it: active = normalized growth mostly below about 0.91 (no sharp cut-off); inconclusive = no clear call, values can overlap the other calls; inactive = mostly above about 0.92. This is one part of the list.

Assay: chemical genetic growth profiling, strain panel (AID 1159580);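 also: tested at 20 µM; growth read once vehicle control cultures reached saturation at 30 °C; 1 = growth at the plate median or of vehicle wells; lower values mean less growth of the strain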
Conditions: S. cerevisiae deletion strains, growth OD
[1] = locus YAR019C, strain CDC15, active compounds read low
[2] = locus YBL105C, strain PKC1, active compounds read low
[3] = locus YBR135W, strain CKS1, active compounds read low
[4] = locus YBR136W, strain MEC1, active compounds read low
[5] = locus YBR160W, strain CDC28, active compounds read low
[6] = locus YDL017W, strain CDC7, active compounds read low
[7] = locus YDL028C, strain MPS1, active compounds read low
[8] = locus YDL101C, strain DUN1, active compounds read low
[9] = locus YDL108W, strain KIN28, active compounds read low
[10] = locus YDL132W, strain cdc53, active compounds read low
[11] = locus YDL214C, strain PRR2, active compounds read low
[12] = locus YDR052C, strain DBF4, active compounds read low
[13] = locus YDR054C, strain cdc34, active compounds read low
[14] = locus YDR226W, strain ADK1, active compounds read low
[15] = locus YDR477W, strain SNF1, active compounds read low
[16] = locus YER123W, strain YCK3, active compounds read low
[17] = locus YER133W, strain GLC7, active compounds read low
[18] = locus YFL009W, strain cdc4, active compounds read low
[19] = locus YFL029C, strain CAK1, active compounds read low
[20] = locus YFR003C, strain YPI1, active compounds read low
[21] = locus YFR019W, strain FAB1, active compounds read low
[22] = locus YFR028C, strain CDC14, active compounds read low
[23] = locus YGR040W, strain KSS1, active compounds read low
[24] = locus YGR052W, strain FMP48, active compounds read low
[25] = locus YGR092W, strain DBF2, active compounds read low
[26] = locus YHR030C, strain SLT2, active compounds read low
[27] = locus YHR079C, strain IRE1, active compounds read low
[28] = locus YHR082C, strain KSP1, active compounds read low
[29] = locus YHR205W, strain SCH9, active compounds read low
[30] = locus YIL147C, strain SLN1, active compounds read low
[31] = locus YJL095W, strain BCK1, active compounds read low
[32] = locus YJL128C, strain PBS2, active compounds read low
[33] = locus YJL157C, strain FAR1, active compounds read low
[34] = locus YJR016C, strain ILV3, active compounds read low
[35] = locus YJR066W, strain TOR1 (second series), active compounds read low
[36] = locus YJR066W, strain TOR1, active compounds read low
[37] = locus YKL048C, strain ELM1, active compounds read low
[38] = locus YKL067W, strain YNK1, active compounds read low
[39] = locus YKL101W, strain HSL1, active compounds read low
[40] = locus YKL193C, strain SDS22, active compounds read low
[41] = locus YKL203C, strain TOR2, active compounds read low
[42] = locus YLR113W, strain HOG1, active compounds read low
[43] = locus YLR133W, strain CKI1, active compounds read low
[44] = locus YLR403W, strain SFP1, active compounds read low
[45] = locus YML070W, strain DAK1, active compounds read low
[46] = locus YMR001C, strain CDC5, active compounds read low
[47] = locus YMR205C, strain PFK2 (second series), active compounds read low
[48] = locus YMR277W, strain FCP1, active compounds read low
[49] = locus YNL006W, strain LST8, active compounds read low
[50] = locus YNL020C, strain ARK1, active compounds read low
[51] = locus YNL161W, strain CBK1, active compounds read low
[52] = locus YNL183C, strain NPR1, active compounds read low
[53] = locus YNL207W, strain RIO2, active compounds read low
[54] = locus YNL222W, strain SSU72, active compounds read low
[55] = locus YNL307C, strain MCK1 (second series), active compounds read low
[56] = locus YOL078W, strain AVO1, active compounds read low
[57] = locus YOL136C, strain PFK27, active compounds read low
[58] = locus YOR061W, strain CKA2, active compounds read low
[59] = locus YOR119C, strain RIO1, active compounds read low
[60] = locus YOR231W, strain MKK1, active compounds read low
[61] = locus YOR329C, strain SCD5, active compounds read low
[62] = locus YPL031C, strain PHO85, active compounds read low
[63] = locus YPL153C, strain RAD53, active compounds read low
[64] = locus YPL204W, strain HRR25, active compounds read low
[65] = locus YPL209C, strain IPL1, active compounds read low
[66] = locus YPL256C, strain CLN2, active compounds read low
[67] = locus YPR025C, strain CCL1, active compounds read low
[68] = locus YPR106W, strain ISR1, active compounds read low
[69] = locus YPR111W, strain DBF20, active compounds read low
[70] = strain NNK1, active compounds read low
[71] = strain TSCII, active compounds read low

Measured: normalized growth

O=C(Nc1ccncc1)c1cc(-c2ccccc2)oc1C(F)(F)F
inactive: [1] 0.99 | [2] 0.985 | [3] 0.991 | [4] 0.988 | [5] 0.983 | [6] 0.991 | [7] 0.993 | [8] 0.992 | [9] 0.991 | [10] 0.979 | [11] 0.953 | [12] 0.989 | [13] 0.981 | [14] 0.989 | [15] 0.973 | [16] 0.946 | [17] 0.976 | [18] 0.99 | [19] 0.984 | [20] 0.99 | [21] 0.993 | [22] 0.984 | [23] 0.962 | [24] 1 | [25] 0.949 | [26] 1 | [27] 0.941 | [28] 1.01 | [29] 0.998 | [30] 0.994 | [31] 0.991 | [32] 0.958 | [33] 0.952 | [34] 0.988 | [35] 0.937 | [36] 1.03 | [37] 0.976 | [38] 0.968 | [39] 0.977 | [40] 0.988 | [41] 1.04 | [43] 0.975 | [44] 0.987 | [45] 0.951 | [46] 0.996 | [47] 0.973 | [48] 0.993 | [49] 0.992 | [50] 0.985 | [51] 0.982 | [52] 0.965 | [53] 0.98 | [54] 0.977 | [55] 0.976 | [56] 0.988 | [57] 0.953 | [58] 0.991 | [59] 1.03 | [60] 0.908 | [61] 0.998 | [62] 0.964 | [63] 0.959 | [64] 0.953 | [65] 0.976 | [66] 0.868 | [67] 0.99 | [68] 0.979 | [69] 0.98 | [70] 0.993 | [71] 0.989
active: [42] 0.843

O=C(NNc1ccccc1)c1cc(-c2ccc(Cl)cc2)oc1C(F)(F)F
active: [15] 0.615 | [16] 0.522 | [17] 0.629 | [23] 0.622 | [24] 0.38 | [25] 0.434 | [26] 0.289 | [28] 0.5 | [31] 0.293 | [36] 0.456 | [37] 0.762 | [38] 0.686 | [39] 0.521 | [41] 0.636 | [42] 0.234 | [43] 0.678 | [44] 0.653 | [45] 0.465 | [47] 0.667 | [50] 0.683 | [55] 0.549 | [59] 0.684 | [60] 0.46 | [62] 0.443 | [63] 0.339 | [64] 0.58 | [66] 0.492
inactive: [1] 0.947 | [2] 0.952 | [3] 0.934 | [4] 0.952 | [5] 0.942 | [6] 0.949 | [7] 0.957 | [8] 0.973 | [9] 0.95 | [10] 0.953 | [11] 0.714 | [12] 0.956 | [13] 0.94 | [14] 0.951 | [18] 0.958 | [19] 0.943 | [20] 0.958 | [21] 0.779 | [22] 0.942 | [27] 0.541 | [29] 0.624 | [30] 0.96 | [32] 0.975 | [33] 0.75 | [34] 0.95 | [35] 0.66 | [40] 0.954 | [46] 0.942 | [48] 0.953 | [49] 0.96 | [51] 0.944 | [52] 0.697 | [53] 0.959 | [54] 0.931 | [56] 0.952 | [57] 0.727 | [58] 0.795 | [61] 0.957 | [65] 0.926 | [67] 0.951 | [68] 0.933 | [69] 0.931 | [70] 0.939 | [71] 0.95
